In the supplement of paper PMC11417369:
In all, about 25,000 sequences were measured (“ln(normalized median fluorescence intensity)”: median about 7.1, highest 2% from about 10 on). This is one part of a sample in which the highest values are shown more often than they occur.

tested on: PfSIP2 AP2 domain 1 (GST-tagged); test: gcPBM binding intensity (ln(normalized median fluorescence intensity)); higher = stronger DNA binding
Summary of the method: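 Binding intensity values are the highest Masliner-normalised natural-log median intensity among replicate spots of either probe orientation. The binding step lasted 1 h in 1× PBS with 1% milk, 0.2 mg/ml BSA, 0.5% salmon testes DNA and 0.03% Triton X-100, using GST-tagged P. falciparum DNA-binding domains expressed in E. coli on an Agilent 4 × 180k array of primer-extended double-stranded 36-bp intergenic genomic probes plus negative controls. Alexa488 anti-GST antibody and a 488 nm scan detected bound protein.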

In order of rising “gcPBM binding intensity (ln)” value:
1. AAAAAAAAAAATTAAAGTACAAAAATATTAAAAATA [XGTACX_site6517]  6.8
2. TTTTTATTACATAATTAAAAAAAATAATAAAATAAA [XGTACX_negctrl_site249]  6.8
3. TTTTTCTTTTTTTTTTTAATAATATATAACAAATTT [CACACA_negctrl_site1724]  6.81
4. ATAGGACCTATGTGCCCATGGGTACATTAAAAAAAA [CACACA_negctrl_site1465]  6.83
5. TTTATAAAATATCTTTCACACATTACTATGTATTAT [CACACA_site5148]  6.83
6. TTAAATAAAAGGTTTAGTACTTAAAATAAGAAATGA [XGTACX_site6341]  6.91
7. AATTTTTTTTTTTTTTTTTCTTTTGTAATAAACCAT [XGTACX_negctrl_site334]  6.92
8. ATAAATTTTTAAAAATATGAATTATGTAATTTGTGA [CACACA_negctrl_site1621]  6.92
9. TTTTTTTCTATAATACACCAGAAAAAAAAATTAAAA [TGCATGCA_negctrl_site257]  6.96
10. ACAAAAAGTTACATACGTACGTAAAATTGTAATAAA [XGTACX_site2358]  6.96
11. ATATATAAAAAATGTGGTACATTCATTTATTATACA [XGTACX_site3495]  6.96
12. TATTTATTGTGACACTTTTATTATTTTATGATAAAA [CACACA_negctrl_site37]  6.97
13. AAGAAAAATATATATATAAATAAATAAATATATATA [TGCATGCA_negctrl_site330]  6.98
14. AATTTTGTATAGGTATCACACATGAAATATATTATT [CACACA_site5526]  6.98
15. TACTTTTATATAGAAAGTACATACAATTCATAGAAT [XGTACX_site2182]  6.98
16. TTTTTTTTTTTTTTTTGTCCGTACTGCTTTGTGTTT [XGTACX_site3687]  6.99
17. ATTATATAACAAAATAGTACATATATTTATTACATC [XGTACX_site336]  6.99
18. TTTTTTTTTTTTTTGTGTACTAATATTATAAATTTT [XGTACX_site4405]  7.01
19. ATATAATATGGTATTACACACTGTTAAAAGTATGGC [CACACA_site5190]  7.03
20. AACTATTTTATTATATGTACTTACGAATTTATAAAA [XGTACX_site5262]  7.04
21. ATATTATATTATTAATGTACATATATATAATTTTAA [XGTACX_site4974]  7.05
22. ATATCGTTATTTTTATGTACTAAAATATTTAATTAT [XGTACX_site3516]  7.09
23. CCATATTTCATTAATGAACACACAAAGAGGTATATA [CACACA_site8431]  7.11
24. AATAATATTTATTTTTGTACATATGTGCATTATAAA [XGTACX_site3682]  7.13
25. AAAAAACACGCGCACACACACACACGCGCCCACATA [CACACA_site7106]  7.16
26. TATATAAAAAATAGGTGGTCAACTTAAATATTTTAT [XGTACX_site4495]  7.16
27. TAACAAAACCTTATATGTACACACATATACATCACA [XGTACX_site6772]  7.16
28. TTTCATATATATGAAACACACAAAGGAAAAAAAATT [CACACA_site4144]  7.23
29. ATTTTATGTTGAAAGTGTACGTATTAATATGTAGAA [XGTACX_site245]  7.34
30. GTATATAAATATATATATATATATATATCTATATTT [CACACA_negctrl_site871]  7.42
31. TTCTTCAATATATTCTTACACACTTAAAAAAAAAAA [CACACA_site228]  7.5
32. CCTTAAAATAAGATATGTACGCAAAGGAAAACAAAG [XGTACX_site6057]  7.62
33. TTTATTTGTGCATATACACACTTAAATATGTTTATT [CACACA_site7772]  7.65
34. TTATATTTAGTATATGCACACTTTATGTTTGTTATT [CACACA_site5163]  7.74
35. TTGATTATAATTAGTACACACAAAATACATGCGGGG [CACACA_site2277]  7.82
36. AATTATATTTAGTATATGCACACTTTATGTTTGTTA [CACACA_site2025]  7.9
37. CATAAGAAAATAAAAACATGCACATAAGAAATATAC [TGCATGCA_site842]  7.97
38. AGAATATATATAATAGTGCAATGTACAATGAACAAA [GTGCAC_site9577]  8.01
39. ATAATATATGTATGTATGCACTTTTATTATTTTTTT  8.01
40. ATTATTTTTTTTGAAGTGCAATATTATTTTTAATCA  8.2
41. CATTTTTCTATATGTGCATGTAAGATAAGAATAATT [TGCATGCA_site107]  8.22
42. TTTTTTTTGATTTGTTTGCACTTATTTCCACAATAA  8.23
43. GTGTATTTTCTGCGCACACACATGCAAAAAGAAATA [CACACA_site1148]  8.26
44. GTATGTAATATTTTAGTGCAAAAAAAAAAAAAAAAA [GTGCAC_site9790]  8.3
45. ATTTTCTTTTCCATAGTGCAATATAATTATCCATCA [GTGCAC_site9547]  8.36
46. ATATATTTTTATGTAGTGCATTTAAATAATAAATGC  8.42
47. ATATATATTGTACTAGTGCATATATATACATATATT  8.43
48. CTTTTAAATTATTTTTGTACATAATTATATATATAT [XGTACX_site4128]  8.44
49. CGAACTGCACTTTTTAGTACTTAATAATTATTTTTT [XGTACX_site2446]  8.47
50. TGAAATTTTATTAATGTGCACATATATTTATTGTTC  8.56
51. TATATATATTAGTGTGCACACTTTTTATTTTTATCC [CACACA_site8506]  8.6
52. ATATTATAAAATAAAAGTACACAATTATATATATAT [XGTACX_site8812]  8.6
53. AAATAAATAAATAGAGTGCATATATATATATATTTT  8.61
54. ATATTTTATATATTTGTGCACAATATTATAATATAT  8.63
55. TGTTATTAAAATATAGTGCATAATTAACCATTATAA [GTGCAC_site9594]  8.63
56. ATAAATAAATGGTGTTGTACTCTATTATATATATAT [XGTACX_site7835]  8.66
57. TATATAATAAGATATGCATGCACATGTAAAATGAAT [TGCATGCA_site499]  8.94
58. TTATAATTTTAATGTGCACACAATTAAAATATTATA [CACACA_site5172]  9.21
59. ATATATATATATCACCGTACTTATATAATAACATGA [XGTACX_site4398]  9.36
60. GTATATAAATAAATAGTGCATTATTAAAAATAATGT  9.36
61. ATATATATATATATATGTACATATATTTGTAATGTC [XGTACX_site8074]  9.37
62. AATATAAATATAAATATAAATATATATATATATATA [TGCATGCA_negctrl_site603]  9.38
63. TCCATCCACATATATGTACACACATATATATATATA [CACACA_site8970]  9.43
64. TCATAAATATAAAGTGTGCACTTGAATAATATGTAT  9.52
65. TCATTTTAAATATGTGTGCACGTTATAATTTACACA  9.54
66. GTGTATTTTGTGCGCACACACATGCAAAAAGAAATA [CACACA_site6660]  9.54
67. TTTAATTTATATTTTGTGCACATCTTATTATATATA [GTGCAC_site9630]  9.58
68. TATTTATAAATATGTGTGCACAATTTATTTTATAAT  9.67
69. CGATTTTTTAAGTTTGTGCACTTAAAAACTATAACA  9.78
70. ATCTTTCAATAATTCACACATATATATATATATATA [CACACA_site4598]  9.91
71. TTTGGAATATTAATTGTGCACTTAAAAAGTTAATTA  10
72. ATTATATATAATATAGTGCATGTAAAAAATAAAACA  10
73. TGTGTATATATGCTGGTGCAACTTTAAAAAATAATC  10.1
74. ATTTATATTAAAAGTGTGCACTTTTTTTTTTTTTTT  10.1
75. AAATATTTTTAGAGTGCATGTAATAAAAATATAATG [TGCATGCA_site19]  10.1
76. TTTATATTAATTGATGTGCACTGAAATATTTGTCCA [GTGCAC_site9655]  10.2
77. TTATTTTATTTTTGTGCACACTGATAAATTGAAAAG [CACACA_site2949]  10.2
78. TTAAATATTTTTAGAGTGCATGTAATAAAAATATAA [GTGCAC_site9414]  10.2
79. TGATATTATATTGTGATGCACTTTAAAAATATAAAG [GTGCAC_site9509]  10.3
80. AAAAAAATTAATAATGTGCACTTTTTAGTATTTTTA [GTGCAC_site9744]  10.3
81. AGTACATTTTTGTGTGTGCACTAATATTATATACTT [GTGCAC_site9568]  10.3
82. TTTTGTTACTTTTATGTGCACTTATAAAACGAACTA [GTGCAC_site9551]  10.3
83. CTATGCATTTATAGTGCATGTAAAATATAAGATAAT [TGCATGCA_site71]  10.3
84. AAATTATGCATCGAGGTGCGTCTTAAAATATAGTGG  10.3
85. ATATCAAATAATTTAGTGCACTTTTTTTTTTCTTTT [GTGCAC_site9629]  10.4
86. TATTTATTTTTTTTTGTGCACTTAATATAATCTTAC  10.4
87. ATGAAATATTTATTTGTGCACTTAATTTGTTGGAAA  10.4
88. TTTATCTAAATATGTGTGCACTCGTTAATTTTTTTT  10.5
89. TGTATTAAAAATTTGGTGCAACTTTTACATAATAAT  10.5
90. TATATTTTATATATGGTGCAACTTTTATTTAAATAA  10.6
91. TATATATAAATATATGTGCACTTTTTATATTTATAT  10.6
92. TATATTTATATATTAGTGCACTTTTTGTTAATTTTT  10.7
93. TTCTATGCATTTATAGTGCATGTAAAATATAAGATA [GTGCAC_site9466]  10.9
94. TTTTGTTATTTTGAAGTGCACTTTCCACTTAATATA  11
95. ATATAAAGTATGTTAGTGCACTTTTTTTTTTTTTTT [GTGCAC_site9419]  11.2
96. GTGTATTTGGTGCGCACACACATGCAAAAAGAAATA [CACACA_site4768]  11.6
